Results from PubChem BioAssay (NCATS).
Results filed as inconclusive are left out. Activity calls are given as the source filed them. Unless noted, the call rests on the fitted dose curve; in most records, active means well fitted curve in the direction sought with a large enough effect; inconclusive means small, poorly fitted or top-dose-only effect, or another doubt; inactive means no such curve, though single readings can be large; an effect the other way counts as inactive or inconclusive.

Key:
[1] = P-glycoprotein substrates identified in KB-8-5-11 adenocarcinoma cell line, qHTS therapeutic library screen (AID 1346987); further: nearly all actives have a fitted effect of over 65% in size; further: potency means the concentration at half of the fitted maximal effect
How it was run: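 Compounds are pinned in dose-response onto KB-8-5-11 cells (500 cells/well, colchicine-free medium) and left 72 h at 37 degree C. CellTiter-Glo luminescence then yields AC50 values.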

[2] = system: Zika virus NS2B-NS3 protease (unlinked complex); test: Primary screen GU Rhodamine qHTS for Zika virus inhibitors: Unlinked NS2B-NS3 protease assay (AID 1347159); further: nearly all actives have a fitted effect of over 60% in size
How it was run: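 Buffer 10 mM Tris-HCl pH 8.0, 0.01% Tween 20. Unlinked protease 25 nM; compound preincubation 15 min, RT, protected from light. Substrate Rhod110, 1.5 microM; ~15% conversion in 15 min.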

[3] = system: Zika virus NS2B-NS3 protease (linked construct); test: Primary screen NINDS Rhodamine qHTS for Zika virus inhibitors (AID 1347160); further: nearly all actives have a fitted effect of over 55% in size
How it was run: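 Aprotinin served as in-plate control. Conditions: 25 nM linked NS2B-NS3, pH 8.0 Tris buffer, titrated compounds, 15 min preincubation and 15 min reaction with 1.5 microM Rhod110 substrate at room temperature.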

[4] = molecular target: Calcium and integrin-binding protein 1 (Homo sapiens) (UniProt Q99828); test: Primary qHTS for Identification of Calcium Integrin Binding Protein 1 (CIB1) Competitor (AID 1508620); further: potency means the concentration at half of the fitted maximal effect
Chain of Calcium and integrin-binding protein 1 (Homo sapiens) (Q99828 whole entry, looked up): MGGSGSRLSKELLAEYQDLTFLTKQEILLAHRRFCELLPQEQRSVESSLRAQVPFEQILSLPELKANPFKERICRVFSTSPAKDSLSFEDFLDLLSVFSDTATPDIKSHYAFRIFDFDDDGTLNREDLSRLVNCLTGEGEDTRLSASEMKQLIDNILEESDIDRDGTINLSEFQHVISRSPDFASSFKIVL
How it was run: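 Fluorescence polarization competition: CIB1-GST (1 uM final) preincubated with compound 15 min at room temperature, then FITC-labeled alphaIIb peptide (100 nM final) added for another 15 min. Polarization read at Ex 480/Em 540.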

CAOV3 = test: Primary qHTS to identify gynecologic anti-cancer compounds using libraries of approved drugs and bioactive compounds (AID 1345084); settings: Gynecologic cancer cell panel viability, ATPlite luminescence, 48 h; series mostly up to 57.5 µM; further: nearly all actives have a fitted effect of over 55% in size; further: potency means the concentration at half of the fitted maximal effect
How it was run: (§1)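 In this quantitative HTS, cell killing is estimated from loss of ATP-dependent luciferase light. Cells see five compound concentrations over a 48 h exposure.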

HeLa = test: as above; settings: Gynecologic cancer cell panel viability, ATPlite luminescence, 48 h; series mostly up to 57.5 µM
How it was run: as §1

JEG-3 = test: as above; settings: Gynecologic cancer cell panel viability, ATPlite luminescence, 48 h; series mostly up to 57.5 µM
How it was run: as §1

[5] = molecular target: Cytochrome P450 2C9 (Homo sapiens) (UniProt P11712); test: Cytochrome P450 family 2 subfamily C member 9 (CYP2C9) small molecule antagonists: luciferase biochemical (cell-free) qHTS assay (AID 1645842; active means well fitted curve in the direction sought with a large enough effect in the repeat runs; an effect the other way counts as inactive or inconclusive; further: nearly all actives have a fitted effect of over 55% in size; further: potency means the concentration at half of the fitted maximal effect)
Chain of Cytochrome P450 2C9 (Homo sapiens) (P11712 whole entry, looked up): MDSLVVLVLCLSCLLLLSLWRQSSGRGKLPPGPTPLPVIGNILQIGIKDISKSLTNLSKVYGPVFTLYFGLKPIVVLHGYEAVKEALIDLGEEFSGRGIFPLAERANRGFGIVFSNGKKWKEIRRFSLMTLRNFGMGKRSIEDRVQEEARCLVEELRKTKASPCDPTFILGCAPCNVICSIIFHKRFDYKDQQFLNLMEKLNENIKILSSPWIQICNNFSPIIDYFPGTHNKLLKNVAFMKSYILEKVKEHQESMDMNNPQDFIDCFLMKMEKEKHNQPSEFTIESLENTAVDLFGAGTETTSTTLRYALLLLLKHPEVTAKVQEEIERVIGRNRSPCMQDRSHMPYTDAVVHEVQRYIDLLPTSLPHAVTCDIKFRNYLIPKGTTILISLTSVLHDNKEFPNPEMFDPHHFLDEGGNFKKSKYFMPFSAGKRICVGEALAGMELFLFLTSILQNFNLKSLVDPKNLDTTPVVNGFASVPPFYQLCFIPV
How it was run: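 P450-Glo CYP2C9 system: proluciferin substrate with enzyme in mix containing 0.4% BSA, 10 min at room temperature, then NADPH regeneration solution added and incubated 1 h at 37C. Detection reagent stopped reaction; luminescence read after 20 min as RLU.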

[6] = Primary redox qHTS assay for identification of artifact compounds. (AID 1845223)
How it was run: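 Redox-cycling detection via DTT (250 uM final) oxidation coupled to Amplex Red (25 uM)/HRP (250 mU/mL) in HBSS. 15 min preincubation plus 30 min after DTT, room temperature. Ex/Em 525/598 nm; 4-parameter Hill fit against DMSO and 10 uM DA3003.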

SKOV3 = test: Primary qHTS to identify gynecologic anti-cancer compounds using libraries of approved drugs and bioactive compounds (AID 1345084); settings: Gynecologic cancer cell panel viability, ATPlite luminescence, 48 h; series mostly up to 57.5 µM; further: nearly all actives have a fitted effect of over 55% in size; further: potency means the concentration at half of the fitted maximal effect
How it was run: as §1

[7] = P-glycoprotein substrates identified in KB-3-1 adenocarcinoma cell line, qHTS therapeutic library screen (AID 1346986); further: nearly all actives have a fitted effect of over 60% in size
How it was run: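 72 h cell-killing screen, 500 cells/well, CellTiter-Glo luminescence. Paired lines KB-3-1/KB-8-5-11; P-gp dependence checked by tariquidar co-treatment and HEK-293 MDR-19 versus empty-vector cells.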

Measured: Potency

CO[C@H]1[C@H](O)[C@H](O[C@H]2CC[C@]3(C=O)C4CC[C@]5(C)[C@H](C6=CC(=O)OC6)CC[C@]5(O)C4CC[C@@H]3C2)O[C@@H](C)[C@@H]1O (stereo not given in full)
active: [1] 25.2 nM | CAOV3 100 nM | HeLa 126 nM
inactive: [2] | [3] | [4]

CC1=CC(=O)[C@@H](O)[C@]2(C)C3[C@@H](O)[C@@H]4OC(=O)[C@@H]([C@H]4C)[C@]3(C)C(=O)C[C@@H]12 (stereo not given in full)
inactive: [3] | [4] | CAOV3 | HeLa | JEG-3
active: [1] 3210 nM

NC(=O)c1ncn2c1CN=C(c1ccccc1Br)c1cc(F)ccc1-2
not listed: [3] | [7]
inactive: all other assays above

COC1CC(O[C@H]2CC[C@@]3(C)C(CCC4C3CC[C@]3(C)[C@@H](C5=CC(=O)OC5)CC[C@]43O)C2)OC(C)C1O (stereo not given in full)
active: [1] 100 nM | CAOV3 178 nM | HeLa 141 nM | SKOV3 126 nM
inactive: [3] | [4] | [6]

COC1CC(O[C@H]2CC[C@]3(C=O)C4CC[C@]5(C)[C@@H](C6=CC(=O)OC6)CC[C@]5(O)[C@@H]4CC[C@@H]3C2)OC(C)C1O[C@@H]1O[C@H](CO)[C@@H](O[C@@H]2O[C@H](CO)[C@@H](O)[C@H](O)[C@H]2O)[C@H](O)[C@H]1O (stereo not given in full)
inactive: [2] | [3] | [4]
active: [1] 123 nM | HeLa 398 nM | SKOV3 398 nM

C[C@H]1O[C@@H](n2cnc3c(N)ncnc32)C[C@@H]1O
not listed: CAOV3 | [5]
inactive: all other assays above

CO[C@H]1[C@@H](O)[C@@H](C)O[C@@H](O[C@@H]2C=C3C(OC(C)=O)CC4(O)C(CC[C@]5(C)[C@@H](C6=CC(=O)OC6)CC[C@]45O)[C@@]3(C)CC2)[C@@H]1O (stereo not given in full)
active: [1] 193 nM | CAOV3 501 nM | HeLa 501 nM | SKOV3 282 nM
inactive: [3] | [4] | [6]

N#Cc1ccc([C@H]2CCCC[C@H]2O)cc1C(F)(F)F
active: [5] 26800 nM
not listed: [6] | SKOV3 | [7]
inactive: all other assays above

C=C1[C@@H](C)[C@H]2[C@H](Cc3ccccc3)NC(=O)[C@]23OC(=O)/C=C/C(=O)CCC[C@@H](C)C/C=C/[C@H]3[C@@H]1O
inactive: JEG-3
active: [1] 5800 nM | [4] 20000 nM | CAOV3 12600 nM | SKOV3 25100 nM

CC(C)(C)[C@]1(O)C[C@@H]2OC(=O)C[C@@]23C(=O)O[C@@H]2OC(=O)[C@@H](O)[C@]213
not listed: [3] | CAOV3 | [5] | [7]
inactive: all other assays above
